In the supplement of paper PMC6555819:

What follows are sequences tested on THRa homodimer (NR concentration 90 nM) (assay: PBM binding z-score (relative to random genomic background probes); higher = stronger binding; sequences stand for … in GC…GCGATTGACAGCGTAGAATGAAGG).
Method in brief: (§1)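 Ligand-free nuclear receptor dimers were applied to custom Agilent 4×180K protein-binding microarrays whose double-stranded probes carried direct-repeat seeds, single-nucleotide variants, half-site ablations and random human genomic background sequences in 34-nt variable regions. Incubation lasted 1 h. Binding z-scores were computed against the random background probes from regression-normalized fluorescence.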

Sequence | PBM binding z-score
CCTTACGGGTCACTGACAGGTTATACCATTTGGA | 0.447
ACTAGCAGGCCAAGTTTGCGTCACTCAAACAAAG | -0.635
TGTCTAAGTTCAAAGGTAACGTAAGTATCCACAC | 0.485
CAAACTAGGTCACGAAAGGTCAAAGTCGAATGAC | 2.6
TATACAGGGTCAAAGGCCAGGGTACGAATGTCGA | 1.2
CAAGACAGGTGAGAAGGTAACTCAGCCTCGATTA | 0.475
GTAGCAAGGTGAATAGGTCGTTGATGAGTAGGCG | -0.149
CAGCCTAGGTCAGGGCCACTATAGGAGGAACGTT | 0.516
CGAACTAGGTCAAGGACAGTGGATCTCCGCACGC | 2
TCATTTAGGTAAACAGGTGAAAGTCCGTAAGTTA | 1.13
CAAACTAGGTCACTGGAAGGTCAAAGTCCGCATG | 2.43
TCATATAGGTATACAGGTGAAAGTCCGTAAGTTA | 0.585
ATCTTTAGGTAAAAGTTCAGTGAATCCCGAGGAT | 0.573
ACGAGTTGGTCAGCTGAGGTCACACACAATTCGG | 4.97
TAGCCTAGGTCATCGGCCAGTATACCACGCGAAC | 1.11
CCTCCTGGGCCATTCAGAGGTCATTGATCATATG | 1.39
TAGCCTAGGTCATGCGGGCCATTATAGTGTCGGC | 1.17
TAGTCTAGGTCATTCAGGGGCCAGTATAGAAAGC | 1.42

What follows are sequences tested on VDR homodimer (NR concentration 270 nM) in the same assay as above.
Method in brief: as §1

Sequence | PBM binding z-score
AGAATGAGGTTATTAAGATCCGGGAATTGCGGTC | 0.784
ATCTCTAGGTAAGACTCACTTCAGTGAAGAACGC | -0.111
ACTAGCAGGCCAAGGGTCACTCAAGATTAGTCCG | 1.29
TCATATAGGTAAAGGTGAAGGTCGAACGATATGA | 0.402
TCTCGGAGGACACGACAGGTCAGAGCTCGACATC | 0.677
CCTACTGGGCCATTAGGTCATTGATATCAACGTT | 1.01
GCGACTGGGGCATCAGCAGGTTACCATGACTTAA | -0.549
ATCGACAGGTCGACGAGGTGAGTATACACCGTTT | 0.49
TAATATAGGTAAACAGGTGAAAGTCCGTAAGTTA | 0.444
CCGACTGGGGCAGAAACGTTACCATACCATCCGG | -0.552
CCTCGGAGGACAGAGGGTCAGAGCTGTCCGCTTT | -0.0777
TCTAGCAGGCCAGAGGGCCACTCAAGAGGTACGG | -0.232
CGAACTAGGTCATTGACAGGACAGTGAATAGTAA | 0.793
CGTCCAAGGTCATAGGAGCTCAGTGAAGACAGAT | 2.47
TCTATTACTTGATTAGGGCAACCGAAACAGCGGA | 0.603
ATATGTAGGTTAAGGGTCAGTCAGGTTGGTTCGC | 2.75
AGTCAAAGTTCACTAGGTAACGTGAGATTCAGCT | 3.17
GCTATTAATTGAAAGGGCAACCGAATGATTCTCG | 0.758
CCTAGCAGGACAATCTGGGTCACTCAAGGCTTGA | 0.0931
ACTATTAGTTGAGACGAGGTCAACCGATAGGTTG | 3.21

Sequence | PBM binding z-score
TCGAGTAGGTGACCAATGGGGCATTCAGCTTTCT | -0.776
CGAACTAGGTCATTGACAGAACAGTGAATAGTAA | 1.15
CCTTACGGGTCACTGACAGGTTATACCATTTGGA | 1.41
ACTAGCAGGCCAAGTTTGCGTCACTCAAACAAAG | 0.0311
TGTCTAAGTTCAAAGGTAACGTAAGTATCCACAC | 3.83
CAAACTAGGTCACGAAAGGTCAAAGTCGAATGAC | 3.77
TATACAGGGTCAAAGGCCAGGGTACGAATGTCGA | 3.31
CAAGACAGGTGAGAAGGTAACTCAGCCTCGATTA | -0.249
GTAGCAAGGTGAATAGGTCGTTGATGAGTAGGCG | -0.287
CAGCCTAGGTCAGGGCCACTATAGGAGGAACGTT | -0.129
CGAACTAGGTCAAGGACAGTGGATCTCCGCACGC | 0.315
TCATTTAGGTAAACAGGTGAAAGTCCGTAAGTTA | 0.754
CAAACTAGGTCACTGGAAGGTCAAAGTCCGCATG | 3.86
TCATATAGGTATACAGGTGAAAGTCCGTAAGTTA | 0.541
ATCTTTAGGTAAAAGTTCAGTGAATCCCGAGGAT | 1.63
ACGAGTTGGTCAGCTGAGGTCACACACAATTCGG | 4.4
TAGCCTAGGTCATCGGCCAGTATACCACGCGAAC | 0.802
CCTCCTGGGCCATTCAGAGGTCATTGATCATATG | 3.92
TAGCCTAGGTCATGCGGGCCATTATAGTGTCGGC | 1.49
TAGTCTAGGTCATTCAGGGGCCAGTATAGAAAGC | 1.88
